The nature of experiment [1]: NCI Yeast Anticancer Drug Screen. Data for the rad50 strain (AID 155).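 Note: 0% = growth of vehicle-only cultures of the same strain.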 The conditions noted are these: S. cerevisiae rad50 strain growth inhibition, active compounds read high. In a few lines:
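Growth of the mutant yeast was measured after compound exposure and referenced to vehicle-treated cultures.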

The nature of experiment [2]: NCI Yeast Anticancer Drug Screen. Data for the mec2-1 strain (AID 157). The conditions noted are these: S. cerevisiae mec2-1 strain, active compounds read high. The procedure, abridged:
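Growth inhibition is read against vehicle-treated controls after compound exposure of the mec2-1 yeast strain, which is defective in DNA damage repair or cell cycle control.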

Experiment [3] in a line: NCI Yeast Anticancer Drug Screen. Data for the sgs1 mgt1 strain (AID 161).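 Note: 0% = growth of cultures given vehicle only.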 The conditions noted are these: S. cerevisiae sgs1 mgt1 strain, active compounds read high. In a few lines: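 Compounds are added to genetically altered yeast, and growth is compared with cultures given vehicle alone to give percent inhibition.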
A short description of experiment [4]: NCI Yeast Anticancer Drug Screen. Data for the cln2 rad14 strain (AID 165).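 Note: 0% = growth equal to vehicle treated cultures.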 The conditions noted are these: S. cerevisiae cln2 rad14 strain, active compounds read high. In a few lines: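 Growth inhibition, relative to vehicle-treated controls, is the read-out. The test organism is a yeast strain with defined genetic alterations, cln2 rad14.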
The nature of experiment [5]: NCI Yeast Anticancer Drug Screen. Data for the bub3 strain (AID 167). The conditions noted are these: S. cerevisiae bub3 mutant strain, active compounds read high. In a few lines:
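Whole-cell yeast assay. The mutant strain was incubated with compounds, and growth inhibition was determined by comparison with vehicle-treated cells.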

Experiment [6] is described as follows: NCI Yeast Anticancer Drug Screen. Data for the mlh1 rad18 strain (AID 175). The conditions noted are these: S. cerevisiae mlh1 rad18 strain growth inhibition, active compounds read high. In a few lines:
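Cells of a genetically altered yeast strain, deficient in DNA damage repair, were treated with compound. Their growth was then compared with that of vehicle-treated cultures to give inhibition.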

Setting [7] is: at 5.0 µM (retest, dose inferred, filed as 0.5).
The mark [8] stands for this setting: at 50.0 µM (retest, dose inferred, filed as 5.0).

The panel holds about 79,000 compounds, 15% with a hit somewhere; the sample as a whole holds those more often. Unmarked numbers belong to inactive results. Calls of active or inactive are those of the source. Cut-off read from the data, not from the text of the source: active = growth inhibition above about 70%; inactive = the rest.

In the case of `COc1ccc(C2COc3cc(O)c(O)cc3C2)cc1OC` (stereo not given), the growth inhibition is -10% in experiment [1] (setting [7]); 60% in experiment [1] (setting [8]); 61.4% in experiment [1] (at 50.0 µM); 14% in experiment [2] (setting [7]); 81% (active) in experiment [2] (setting [8]); 72.2% (active) in experiment [2] (at 50.0 µM). Besides, the growth inhibition in experiment [3] (setting [7]) was 7%; in experiment [3] (setting [8]), 69%; in experiment [3] (at 50.0 µM), 43.3%; in experiment [4] (setting [7]) it was -6%; in experiment [4] (setting [8]) it was 2%; in experiment [4] (at 50.0 µM), 51.5%. The growth inhibition in experiment [5] (setting [7]) is -14%; in experiment [5] (setting [8]) it was 60%; in experiment [5] (at 50.0 µM) it was 29.6%; in experiment [6] (setting [7]) it was 1%; in experiment [6] (setting [8]) it was 90% (active); in experiment [6] (at 50.0 µM), 88% (active).

`COc1ccc(OC(C)=O)c2c1CCC=CC2=O`: the growth inhibition in experiment [1] (setting [7]) is 14%; in experiment [1] (setting [8]), 93% (active); in experiment [1] (at 50.0 µM), 41.9%; in experiment [2] (setting [7]) it was 24%; in experiment [2] (setting [8]) it was 96% (active); in experiment [2] (at 50.0 µM), 41.9%. The growth inhibition in experiment [3] (setting [7]) is 18%; in experiment [3] (setting [8]) it was 93% (active); in experiment [3] (at 50.0 µM) it was 61.3%; in experiment [4] (setting [7]) it was 14%; in experiment [4] (setting [8]), 80% (active); in experiment [4] (at 50.0 µM), 57%. Further, the growth inhibition in experiment [5] (setting [7]) is 22%; in experiment [5] (setting [8]), 92% (active); in experiment [5] (at 50.0 µM), 65.3%; in experiment [6] (setting [7]), 14%; in experiment [6] (setting [8]), 95% (active); in experiment [6] (at 50.0 µM), 74% (active).

As for `CC(C(O)Cc1ccccc1)N(C)N=Nc1ccc([N+](=O)[O-])cc1` (stereo not given), the growth inhibition was 35% in experiment [1] (setting [7]); 84% (active) in experiment [1] (setting [8]); 64.3% in experiment [1] (at 50.0 µM); 18% in experiment [2] (setting [7]); 59% in experiment [2] (setting [8]); 61.6% in experiment [2] (at 50.0 µM). The growth inhibition in experiment [3] (setting [7]) was 24%; in experiment [3] (setting [8]), 91% (active); in experiment [3] (at 50.0 µM), 85.7% (active); in experiment [4] (setting [7]), 21%; in experiment [4] (setting [8]) it was 86% (active); in experiment [4] (at 50.0 µM), 28.3%. Also, the growth inhibition in experiment [5] (setting [7]) was 23%; in experiment [5] (setting [8]), 92% (active); in experiment [5] (at 50.0 µM), 72.7% (active); in experiment [6] (setting [7]), 51%; in experiment [6] (setting [8]), 89% (active); in experiment [6] (at 50.0 µM), 78.5% (active).

With `COc1cc(CSc2ccc(O)cc2)cc(OC)c1OC`, the growth inhibition in experiment [1] (setting [7]) is -3%; in experiment [1] (setting [8]), 34%; in experiment [1] (at 50.0 µM) it was 79.1% (active); in experiment [2] (setting [7]) it was -18%; in experiment [2] (setting [8]) it was -16%; in experiment [2] (at 50.0 µM) it was 84.3% (active). For the same compound, the growth inhibition in experiment [3] (setting [7]) is -24%; in experiment [3] (setting [8]), 29%; in experiment [3] (at 50.0 µM), 84.9% (active); in experiment [4] (setting [7]) it was -18%; in experiment [4] (setting [8]), 4%; in experiment [4] (at 50.0 µM), 50%. The growth inhibition in experiment [5] (setting [7]) is -13%; in experiment [5] (setting [8]) it was 21%; in experiment [5] (at 50.0 µM), 81.8% (active); in experiment [6] (setting [7]) it was -5%; in experiment [6] (setting [8]) it was -4%; in experiment [6] (at 50.0 µM), 82.3% (active).

On to `CCC(=O)NC1=C(Cl)C(=O)c2ccccc2C1=O`, for which the growth inhibition in experiment [1] (setting [7]) was 99% (active); in experiment [1] (setting [8]) it was 99% (active); in experiment [1] (at 50.0 µM), 99.2% (active); in experiment [2] (setting [7]), 100% (active); in experiment [2] (setting [8]), 99% (active); in experiment [2] (at 50.0 µM), 98.2% (active). Further, the growth inhibition in experiment [3] (setting [7]) was 100% (active); in experiment [3] (setting [8]), 100% (active); in experiment [3] (at 50.0 µM), 98.2% (active); in experiment [4] (setting [7]), 99% (active); in experiment [4] (setting [8]), 100% (active); in experiment [4] (at 50.0 µM) it was 86.2% (active). The growth inhibition in experiment [5] (setting [7]) is 99% (active); in experiment [5] (setting [8]), 99% (active); in experiment [5] (at 50.0 µM) it was 98.9% (active); in experiment [6] (setting [7]), 99% (active); in experiment [6] (setting [8]), 99% (active); in experiment [6] (at 50.0 µM), 98.5% (active).

Turning to `CCCCCCC(Sc1n[nH]c(=O)[nH]c1=O)C(=O)OCC` (stereo not given), the growth inhibition is 3% in experiment [1] (setting [7]); 76% (active) in experiment [1] (setting [8]); 61.5% in experiment [1] (at 50.0 µM); -1% in experiment [2] (setting [7]); 80% (active) in experiment [2] (setting [8]); 52.9% in experiment [2] (at 50.0 µM). The growth inhibition in experiment [3] (setting [7]) is 1%; in experiment [3] (setting [8]) it was 88% (active); in experiment [3] (at 50.0 µM), 77.6% (active); in experiment [4] (setting [7]), 3%; in experiment [4] (setting [8]), 83% (active); in experiment [4] (at 50.0 µM), 52%. Moreover, the growth inhibition in experiment [5] (setting [7]) is 2%; in experiment [5] (setting [8]), 77% (active); in experiment [5] (at 50.0 µM), 43.5%; in experiment [6] (setting [7]), -2%; in experiment [6] (setting [8]), 89% (active); in experiment [6] (at 50.0 µM), 61.1%.

On to `O=c1nc(-c2ccccc2)cc(-c2ccccc2O)[nH]1`, for which the growth inhibition in experiment [1] (setting [7]) was -11%; in experiment [1] (setting [8]), 93% (active); in experiment [1] (at 50.0 µM), 44.1%; in experiment [2] (setting [7]), -1%; in experiment [2] (setting [8]), 25%; in experiment [2] (at 50.0 µM), 16.3%. Also, the growth inhibition in experiment [3] (setting [7]) is -1%; in experiment [3] (setting [8]), 40%; in experiment [3] (at 50.0 µM), 30.4%; in experiment [4] (setting [7]) it was 19%; in experiment [4] (setting [8]), 61%; in experiment [4] (at 50.0 µM), 33.8%. Also, the growth inhibition in experiment [5] (setting [7]) is 0%; in experiment [5] (setting [8]), 87% (active); in experiment [5] (at 50.0 µM) it was 16.9%; in experiment [6] (setting [7]), 1%; in experiment [6] (setting [8]), 68%; in experiment [6] (at 50.0 µM), 33.5%.

As for `Clc1ccccc1/C=C/c1ccccn1`, the growth inhibition was -8% in experiment [1] (setting [7]); 4% in experiment [1] (setting [8]); 41.2% in experiment [1] (at 50.0 µM); -6% in experiment [2] (setting [7]); -16% in experiment [2] (setting [8]); 30.7% in experiment [2] (at 50.0 µM). Also, the growth inhibition was -8% in experiment [3] (setting [7]); 1% in experiment [3] (setting [8]); 74.7% (active) in experiment [3] (at 50.0 µM); -9% in experiment [4] (setting [7]); -16% in experiment [4] (setting [8]); 16.2% in experiment [4] (at 50.0 µM). Further, the growth inhibition in experiment [5] (setting [7]) is -3%; in experiment [5] (setting [8]), 30%; in experiment [5] (at 50.0 µM), 67.5%; in experiment [6] (setting [7]), -7%; in experiment [6] (setting [8]), -6%; in experiment [6] (at 50.0 µM) it was 71.8% (active).

With `COc1ccc(CSC(=S)Nc2ccc(Cl)cc2Cl)cc1`, the growth inhibition is 6% in experiment [1] (setting [7]); 98% (active) in experiment [1] (setting [8]); 99.2% (active) in experiment [1] (at 50.0 µM); 5% in experiment [2] (setting [7]); 99% (active) in experiment [2] (setting [8]); 99.3% (active) in experiment [2] (at 50.0 µM). Besides, the growth inhibition in experiment [3] (setting [7]) was 8%; in experiment [3] (setting [8]), 99% (active); in experiment [3] (at 50.0 µM), 99.3% (active); in experiment [4] (setting [7]), -24%; in experiment [4] (setting [8]), 96% (active); in experiment [4] (at 50.0 µM) it was 98.7% (active). Besides, the growth inhibition was -6% in experiment [5] (setting [7]); 97% (active) in experiment [5] (setting [8]); 99% (active) in experiment [5] (at 50.0 µM); 3% in experiment [6] (setting [7]); 98% (active) in experiment [6] (setting [8]); 98.8% (active) in experiment [6] (at 50.0 µM).

As for `CCCCCCCCCCCCCC(=O)NO`, the growth inhibition is 97% (active) in experiment [1] (setting [7]); 97% (active) in experiment [1] (setting [8]); 89.2% (active) in experiment [1] (at 50.0 µM); 99% (active) in experiment [2] (setting [7]); 98% (active) in experiment [2] (setting [8]); 91.3% (active) in experiment [2] (at 50.0 µM). For the same compound, the growth inhibition in experiment [3] (setting [7]) was 99% (active); in experiment [3] (setting [8]), 98% (active); in experiment [3] (at 50.0 µM), 92.8% (active); in experiment [4] (setting [7]) it was 89% (active); in experiment [4] (setting [8]), 96% (active); in experiment [4] (at 50.0 µM), 88.2% (active). The growth inhibition is 99% (active) in experiment [5] (setting [7]); 98% (active) in experiment [5] (setting [8]); 90.2% (active) in experiment [5] (at 50.0 µM); 99% (active) in experiment [6] (setting [7]); 97% (active) in experiment [6] (setting [8]); 89.1% (active) in experiment [6] (at 50.0 µM).
